Measurements as given in PubChem BioAssay (EPA / NIEHS).
Results filed as inconclusive are left out. Activity calls are given as the source filed them. Rule for the calls, unless noted: active = hit-call score of the fitted dose curve at least 0.9, where 1 is the maximum; inconclusive = response in the unintended direction; inactive = score below 0.9.

Key:
[1] = test system: zebrafish Estrogen Receptor (ER2b), gene 317733; experiment: ATG_zfER2b_XSP2: Attagene TRANS-FACTORIAL Multi-Species (XSP2) HepG2 Assay for zebrafish Estrogen Receptor (ER2b) (AID 2283823);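 note: fitted upward as reporter gain over DMSO so potency reflects activation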
How it was run: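 Transcriptional induction measured as reporter mRNA (RT-PCR, fluorescent capillary electrophoresis) in transiently transfected HepG2 cells after 24 h dosing; DMSO served as negative control and baseline.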

[2] = test system: zebrafish Androgen Receptor (AR), gene 100005148; experiment: ATG_zfAR_XSP2: Attagene TRANS-FACTORIAL Multi-Species (XSP2) HepG2 Assay for zebrafish Androgen Receptor (AR) (AID 2283825);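 note: hits raise reporter mRNA above DMSO so AC50 reflects agonist-type gain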
How it was run: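 After 24 h compound exposure in medium with 3 nM 6-alpha-fluorotestosterone plus 1.5 nM norgestrel, HepG2 cells carrying zebrafish AR–GAL4 reporter constructs were assessed for reporter mRNA gain by RT-PCR and capillary electrophoresis.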

[3] = target: Peroxisome proliferator-activated receptor gamma (Homo sapiens) (UniProt P37231); experiment: ATG_hPPARg_XSP2: Attagene TRANS-FACTORIAL Multi-Species (XSP2) HepG2 Assay for human Peroxisome Proliferator-activated Receptor gamma (PPARg) (AID 2283829);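 note: actives raise reporter mRNA above DMSO so AC50 reflects PPARg activation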
Peroxisome proliferator-activated receptor gamma (Homo sapiens), sequence (P37231 whole entry, looked up, the tested form may be a part): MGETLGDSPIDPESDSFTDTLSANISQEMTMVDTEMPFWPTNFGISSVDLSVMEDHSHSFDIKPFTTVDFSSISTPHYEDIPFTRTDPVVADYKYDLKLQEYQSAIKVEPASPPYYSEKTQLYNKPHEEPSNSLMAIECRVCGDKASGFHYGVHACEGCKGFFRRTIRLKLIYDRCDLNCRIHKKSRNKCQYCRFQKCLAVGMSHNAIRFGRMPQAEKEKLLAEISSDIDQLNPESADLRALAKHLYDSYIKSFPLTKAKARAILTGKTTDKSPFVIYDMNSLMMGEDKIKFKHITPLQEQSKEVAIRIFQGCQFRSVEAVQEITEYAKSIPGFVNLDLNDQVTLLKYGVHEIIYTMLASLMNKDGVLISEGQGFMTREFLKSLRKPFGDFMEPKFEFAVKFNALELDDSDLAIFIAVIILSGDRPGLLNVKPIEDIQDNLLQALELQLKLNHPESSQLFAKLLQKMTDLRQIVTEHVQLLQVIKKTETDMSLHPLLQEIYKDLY
How it was run: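 Human HepG2 cells carried transiently transfected Gal4 reporter units and were treated with chemical for 24 h alongside androgen-receptor stimulants (3 nM 6-alpha-fluorotestosterone, 1.5 nM norgestrel). Reporter transcripts were detected by RT-PCR with capillary electrophoresis, analysed in the positive direction against DMSO.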

[4] = target: Nuclear receptor subfamily 1 group I member 2 (Mus musculus) (UniProt O54915); experiment: ATG_mPXR_XSP2: Attagene TRANS-FACTORIAL Multi-Species (XSP1) HepG2 Assay for mouse Pregnane X Receptor (PXR) (AID 2283831)
Nuclear receptor subfamily 1 group I member 2 (Mus musculus), sequence (O54915 whole entry, looked up): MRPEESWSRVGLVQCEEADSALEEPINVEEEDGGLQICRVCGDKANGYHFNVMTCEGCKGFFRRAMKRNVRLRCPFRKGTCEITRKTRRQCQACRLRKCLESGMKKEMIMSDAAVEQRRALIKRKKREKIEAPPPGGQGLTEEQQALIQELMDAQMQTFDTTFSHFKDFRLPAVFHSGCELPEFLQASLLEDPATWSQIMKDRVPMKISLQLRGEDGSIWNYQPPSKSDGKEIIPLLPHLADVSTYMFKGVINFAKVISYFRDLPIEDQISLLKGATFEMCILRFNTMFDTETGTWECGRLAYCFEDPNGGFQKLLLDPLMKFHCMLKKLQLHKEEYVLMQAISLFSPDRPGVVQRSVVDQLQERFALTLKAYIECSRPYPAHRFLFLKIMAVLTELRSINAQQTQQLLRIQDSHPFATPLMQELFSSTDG
How it was run: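 Fluorescence signals from capillary electrophoresis of RT-PCR-amplified reporter mRNA give the readout, gain-of-signal versus DMSO. Transfected HepG2 cells, 24 h dosing, medium contained 3 nM 6-alpha-fluorotestosterone and 1.5 nM norgestrel.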

[5] = target: zebrafish Thyroid Hormone Receptor alpha (TRa), thraa (gene 30670) (UniProt Q98867); experiment: ATG_zfTRa_XSP2: Attagene TRANS-FACTORIAL Multi-Species (XSP1) HepG2 Assay for zebrafish Thyroid Hormone Receptor alpha (TRa) (AID 2283832);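 note: actives raise zebrafish TRa-Gal4 reporter transcript above DMSO baseline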
zebrafish Thyroid Hormone Receptor alpha (TRa), thraa (gene 30670), sequence (Q98867 whole entry, looked up, the tested form may be a part): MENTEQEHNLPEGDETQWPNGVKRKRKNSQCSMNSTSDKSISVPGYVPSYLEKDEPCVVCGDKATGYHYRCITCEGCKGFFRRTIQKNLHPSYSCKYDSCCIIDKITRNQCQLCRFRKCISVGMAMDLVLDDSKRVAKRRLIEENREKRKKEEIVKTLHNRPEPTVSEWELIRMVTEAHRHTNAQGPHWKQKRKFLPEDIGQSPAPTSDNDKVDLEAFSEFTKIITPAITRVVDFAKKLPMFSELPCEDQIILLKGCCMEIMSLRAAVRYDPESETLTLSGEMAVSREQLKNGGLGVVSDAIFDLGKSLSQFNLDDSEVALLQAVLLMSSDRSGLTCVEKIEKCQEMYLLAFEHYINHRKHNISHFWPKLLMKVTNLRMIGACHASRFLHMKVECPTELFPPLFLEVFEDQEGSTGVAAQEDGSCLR
How it was run: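 HepG2, transient MRTU transfection, exogenous NR-Gal4 chimeras; 24 h dosing; mRNA readout via RT-PCR/CE fluorescence; positive direction vs DMSO.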

[6] = test system: zebrafish Peroxisome Proliferator-activated Receptor gamma (PPARg), gene 557037; experiment: ATG_zfPPARg_XSP2: Attagene TRANS-FACTORIAL Multi-Species (XSP2) HepG2 Assay for zebrafish Peroxisome Proliferator-activated Receptor gamma (PPARg) (AID 2283833);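 note: reporter mRNA from a zebrafish PPARg GAL4 chimera measured by RT-PCR and capillary electrophoresis; actives increase reporter signal over DMSO so AC50 reflects activation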
How it was run: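 HepG2, transient MRTU transfection, 24 h compound; zfPPARg-GAL4 reporter mRNA by RT-PCR + capillary electrophoresis; gain-of-signal vs DMSO.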

[7] = test system: turtle Thyroid Hormone Receptor, alpha (TRa), gene 101949057; experiment: ATG_trTRa_XSP2: Attagene TRANS-FACTORIAL Multi-Species (XSP1) HepG2 Assay for turtle Thyroid Hormone Receptor, alpha (TRa) (AID 2283834);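 note: hits raise reporter mRNA over the DMSO baseline so AC50 marks activators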
How it was run: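 Multiplexed TRANS reporter assay; HepG2 carrying NR-Gal4 constructs treated 24 h. mRNA of the GAL4-UAS reporter quantified via labelled RT-PCR fragments on a genetic analyzer, vs DMSO negative control.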

[8] = ATG_M_61_XSP2: Attagene TRANS-FACTORIAL Multi-Species (XSP2) HepG2 Assay for M61 Transcription Factor (Internal Marker) (AID 2283835; active = hit-call score of the fitted dose curve at least 0.9, where 1 is the maximum; inactive = score below 0.9;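 note: active means a rise in signal above the DMSO baseline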)
How it was run: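 Transient MRTU transfection of human HepG2; 24 h chemical dosing with 3 nM 6-alpha-fluorotestosterone + 1.5 nM norgestrel added for AR stimulation. RNA isolated, RT, PCR, FAM-labelled, HpaI cut, CE read. Positive direction vs DMSO.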

[9] = target: zebrafish Thyroid Hormone Receptor beta (TRb), thrb (gene 30607) (UniProt Q9PVE4); experiment: ATG_zfTRb_XSP2: Attagene TRANS-FACTORIAL Multi-Species (XSP1) HepG2 Assay for zebrafish Thyroid Hormone Receptor beta (TRb) (AID 2283836)
zebrafish Thyroid Hormone Receptor beta (TRb), thrb (gene 30607), sequence (Q9PVE4 whole entry, looked up): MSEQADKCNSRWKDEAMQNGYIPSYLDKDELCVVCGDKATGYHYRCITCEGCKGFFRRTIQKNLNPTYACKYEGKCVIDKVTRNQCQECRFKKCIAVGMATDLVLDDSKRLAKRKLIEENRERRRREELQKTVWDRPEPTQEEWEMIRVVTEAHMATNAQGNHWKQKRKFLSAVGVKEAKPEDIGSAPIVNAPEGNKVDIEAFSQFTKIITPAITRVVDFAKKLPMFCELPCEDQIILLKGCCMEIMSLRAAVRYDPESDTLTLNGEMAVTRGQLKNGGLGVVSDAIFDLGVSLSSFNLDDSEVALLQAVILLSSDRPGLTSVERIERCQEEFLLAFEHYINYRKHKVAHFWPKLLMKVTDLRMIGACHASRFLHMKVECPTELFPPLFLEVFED
How it was run: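 Transfect HepG2 with multiple reporter transcription units, dose chemical, incubate 24 h. Isolate RNA, reverse-transcribe, amplify and fluorescently label reporter sequences, digest with HpaI, then resolve by capillary electrophoresis. Positive direction fitted against DMSO.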

[10] = test system: turtle Androgen Receptor (AR), gene 101947425; experiment: ATG_trAR_XSP2: Attagene TRANS-FACTORIAL Multi-Species (XSP2) HepG2 Assay for turtle Androgen Receptor (AR) (AID 2283815);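 for AC50: reporter mRNA from a Gal4 chimera of turtle AR measured by RT-PCR; potency for gain of reporter signal meaning activation above DMSO baseline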
How it was run: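 Reporter transcripts were quantified via RT-PCR and capillary electrophoresis and fitted upward against DMSO. Transiently transfected human HepG2 cells carrying NR-Gal4 chimeras were exposed 24 h, with 3 nM 6-alpha-fluorotestosterone plus 1.5 nM norgestrel added.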

[11] = target: zebrafish Estrogen Receptor (ER1), esr1 (gene 259252) (UniProt P57717); experiment: ATG_zfER1_XSP2: Attagene TRANS-FACTORIAL Multi-Species (XSP2) HepG2 Assay for zebrafish Estrogen Receptor (ER1) (AID 2283816)
zebrafish Estrogen Receptor (ER1), esr1 (gene 259252), sequence (P57717 whole entry, looked up, the tested form may be a part): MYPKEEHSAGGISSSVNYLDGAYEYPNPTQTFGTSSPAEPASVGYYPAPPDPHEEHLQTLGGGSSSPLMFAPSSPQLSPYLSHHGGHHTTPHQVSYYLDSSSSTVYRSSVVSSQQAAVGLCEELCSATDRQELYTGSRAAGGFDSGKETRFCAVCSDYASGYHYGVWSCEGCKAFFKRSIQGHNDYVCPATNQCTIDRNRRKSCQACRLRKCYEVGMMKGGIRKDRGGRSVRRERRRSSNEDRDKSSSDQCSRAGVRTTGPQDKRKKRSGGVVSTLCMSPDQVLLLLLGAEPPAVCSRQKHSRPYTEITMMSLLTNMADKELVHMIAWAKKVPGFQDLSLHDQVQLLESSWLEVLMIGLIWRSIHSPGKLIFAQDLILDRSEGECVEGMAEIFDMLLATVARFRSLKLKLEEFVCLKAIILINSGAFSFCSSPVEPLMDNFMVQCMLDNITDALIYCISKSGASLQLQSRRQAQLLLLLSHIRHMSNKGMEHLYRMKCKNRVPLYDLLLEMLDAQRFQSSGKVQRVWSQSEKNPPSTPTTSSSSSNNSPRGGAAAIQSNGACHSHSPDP
How it was run: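 After 24 h compound exposure, RNA from transfected HepG2 cells was reverse-transcribed and reporter transcripts resolved by capillary electrophoresis. The TRANS format reads exogenous zebrafish ER1-Gal4 chimera activity on GAL4-UAS elements; gain of signal against DMSO.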

[12] = target: chicken Estrogen Receptor (ERa), ESR1 (gene 396099) (UniProt P06212); experiment: ATG_chERa_XSP2: Attagene TRANS-FACTORIAL Multi-Species (XSP2) HepG2 Assay for chicken Estrogen Receptor (ERa) (AID 2283817);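 note: actives raise reporter signal above DMSO so AC50 reflects ER activation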
chicken Estrogen Receptor (ERa), ESR1 (gene 396099), sequence (P06212 whole entry, looked up, the tested form may be a part): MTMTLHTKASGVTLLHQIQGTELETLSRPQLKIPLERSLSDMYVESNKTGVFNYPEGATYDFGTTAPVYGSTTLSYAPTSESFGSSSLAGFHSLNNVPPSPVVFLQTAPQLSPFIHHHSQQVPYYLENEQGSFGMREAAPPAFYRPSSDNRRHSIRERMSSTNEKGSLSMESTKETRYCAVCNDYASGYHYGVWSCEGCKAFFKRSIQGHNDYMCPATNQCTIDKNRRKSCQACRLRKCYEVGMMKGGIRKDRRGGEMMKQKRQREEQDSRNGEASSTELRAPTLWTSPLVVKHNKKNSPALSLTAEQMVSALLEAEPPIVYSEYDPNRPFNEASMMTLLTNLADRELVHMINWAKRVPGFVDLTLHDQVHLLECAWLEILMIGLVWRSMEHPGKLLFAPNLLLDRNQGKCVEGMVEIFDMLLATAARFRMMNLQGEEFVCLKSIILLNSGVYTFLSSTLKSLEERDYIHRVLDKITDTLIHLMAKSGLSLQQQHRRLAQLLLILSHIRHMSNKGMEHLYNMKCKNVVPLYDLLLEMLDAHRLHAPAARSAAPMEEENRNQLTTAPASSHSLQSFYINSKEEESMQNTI
How it was run: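 Readout: fluorescent reporter-transcript fragments resolved by capillary electrophoresis after RT-PCR and HpaI cut. Chicken ERa-Gal4 fusion in transiently transfected HepG2, dosed for 24 h; activity taken as increase over DMSO baseline.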

[13] = test system: zebrafish Estrogen Receptor (ER2a), gene 317734; experiment: ATG_zfER2a_XSP2: Attagene TRANS-FACTORIAL Multi-Species (XSP2) HepG2 Assay for zebrafish Estrogen Receptor (ER2a) (AID 2283818);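 note: hits raise reporter mRNA so AC50 reflects activation of zebrafish ER2a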
How it was run: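 Multiplexed trans-reporter readout: RT-PCR then capillary electrophoresis of reporter transcripts after 24 h compound treatment. Human HepG2 carries transfected zebrafish ER2a-Gal4 chimera; 3 nM 6-alpha-fluorotestosterone plus 1.5 nM norgestrel present. Induction scored against DMSO.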

[14] = test system: chicken Androgen Receptor (AR), gene 422165; experiment: ATG_chAR_XSP2: Attagene TRANS-FACTORIAL Multi-Species (XSP2) HepG2 Assay for chicken Androgen Receptor (AR) (AID 2283819);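 note: hits raise reporter mRNA above DMSO so potency is for activation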
How it was run: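 Readout is reporter mRNA induction via RT-PCR/capillary electrophoresis after 24 h chemical exposure, positive direction relative to DMSO. Transiently transfected HepG2 express chimeric chicken AR–GAL4; AR stimulated by 3 nM 6-alpha-fluorotestosterone and 1.5 nM norgestrel.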

[15] = ATG_M_32_XSP2: Attagene TRANS-FACTORIAL Multi-Species (XSP2) HepG2 Assay for M19 Transcription Factor (Internal Marker) (AID 2283826)
How it was run: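 An internal background marker among multiplexed transfected reporters in HepG2 liver cells was measured 24 h after dosing. Androgen receptor stimulation came from 3 nM 6-alpha-fluorotestosterone and 1.5 nM norgestrel.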

[16] = target: Estrogen receptor (Homo sapiens) (UniProt P03372); experiment: ATG_hERa_XSP2: Attagene TRANS-FACTORIAL Multi-Species (XSP2) HepG2 Assay for human Estrogen Receptor (ERa) (AID 2283827)
Estrogen receptor (Homo sapiens), sequence (P03372 whole entry, looked up, the tested form may be a part): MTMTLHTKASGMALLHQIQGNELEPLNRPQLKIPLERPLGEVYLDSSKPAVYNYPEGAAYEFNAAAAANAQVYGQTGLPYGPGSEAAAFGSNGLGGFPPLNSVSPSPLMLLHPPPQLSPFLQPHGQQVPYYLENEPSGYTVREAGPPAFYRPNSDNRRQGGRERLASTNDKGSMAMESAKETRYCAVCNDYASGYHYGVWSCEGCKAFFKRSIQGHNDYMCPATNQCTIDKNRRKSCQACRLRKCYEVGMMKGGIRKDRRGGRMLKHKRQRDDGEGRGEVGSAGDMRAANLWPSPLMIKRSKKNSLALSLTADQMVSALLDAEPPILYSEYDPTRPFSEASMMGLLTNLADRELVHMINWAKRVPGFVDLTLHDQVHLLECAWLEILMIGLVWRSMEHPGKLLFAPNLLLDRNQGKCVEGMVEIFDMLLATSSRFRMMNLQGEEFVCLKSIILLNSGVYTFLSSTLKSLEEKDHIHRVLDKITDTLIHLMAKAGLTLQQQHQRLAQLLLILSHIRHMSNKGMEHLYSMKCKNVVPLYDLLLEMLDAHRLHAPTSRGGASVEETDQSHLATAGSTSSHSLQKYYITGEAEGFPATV
How it was run: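 Trans-activation of exogenous human ERa-Gal4 chimera read in HepG2 as reporter transcript after 24 h exposure; medium included 3 nM 6-alpha-fluorotestosterone and 1.5 nM norgestrel. Quantified by RT-PCR with capillary electrophoresis, positive-direction fitting against DMSO.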

[17] = target: mouse Peroxisome Proliferator-activated Receptor gamma (PPARg), Pparg (gene 19016) (UniProt P37238); experiment: ATG_mPPARg_XSP2: Attagene TRANS-FACTORIAL Multi-Species (XSP2) HepG2 Assay for mouse Peroxisome Proliferator-activated Receptor gamma (PPARg) (AID 2283830);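 note: hits are gains in reporter mRNA above DMSO so AC50 marks activation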
mouse Peroxisome Proliferator-activated Receptor gamma (PPARg), Pparg (gene 19016), sequence (P37238 whole entry, looked up, the tested form may be a part): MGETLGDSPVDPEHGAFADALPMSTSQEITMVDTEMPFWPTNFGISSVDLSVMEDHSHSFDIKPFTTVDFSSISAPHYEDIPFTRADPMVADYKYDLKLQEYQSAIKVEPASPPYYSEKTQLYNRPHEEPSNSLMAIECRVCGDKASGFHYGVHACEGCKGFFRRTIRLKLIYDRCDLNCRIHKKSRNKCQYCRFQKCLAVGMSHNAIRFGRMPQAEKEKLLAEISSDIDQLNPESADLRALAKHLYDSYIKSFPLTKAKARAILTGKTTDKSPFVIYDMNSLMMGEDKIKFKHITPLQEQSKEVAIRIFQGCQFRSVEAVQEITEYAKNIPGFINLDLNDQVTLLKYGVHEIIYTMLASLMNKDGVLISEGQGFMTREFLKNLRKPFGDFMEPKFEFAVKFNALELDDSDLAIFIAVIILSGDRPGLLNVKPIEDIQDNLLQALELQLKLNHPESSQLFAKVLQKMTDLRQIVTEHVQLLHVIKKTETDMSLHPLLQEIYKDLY
How it was run: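 Multiplexed TRANS reporter readout: after 24 h chemical exposure of transfected HepG2 cells (with 3 nM 6-alpha-fluorotestosterone, 1.5 nM norgestrel present), RNA reverse-transcribed, amplified, 6-FAM-labelled and resolved by capillary electrophoresis; mouse PPARg-Gal4 induction scored against DMSO.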

[18] = test system: frog Estrogen Receptor (ER), gene 398734; experiment: ATG_frER1_XSP2: Attagene TRANS-FACTORIAL Multi-Species (XSP2) HepG2 Assay for frog Estrogen Receptor (ER) (AID 2283821);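 note: hits raise reporter mRNA above DMSO baseline so potency means agonist or activator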
How it was run: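 Reporter mRNA induction, detected as fluorescence after RT-PCR and capillary electrophoresis, is the endpoint; activity is fitted upward against DMSO. Cells are human liver HepG2 carrying transfected NR-Gal4 chimeras with GAL4-UAS-driven reporters, harvested 24 h post-dosing.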

[19] = ATG_M_19_XSP2: Attagene TRANS-FACTORIAL Multi-Species (XSP2) HepG2 Assay for M32 Transcription Factor (Internal Marker) (AID 2283822)
How it was run: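 Internal background marker in a multi-species nuclear receptor TRANS panel: transfected HepG2 cells exposed 24 h, with 3 nM 6-alpha-fluorotestosterone and 1.5 nM norgestrel present. Readout is RT-PCR of reporter transcripts resolved by capillary electrophoresis, gain-of-signal versus DMSO.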

[20] = test system: frog Androgen Receptor (AR), gene 399456; experiment: ATG_frAR_XSP2: Attagene TRANS-FACTORIAL Multi-Species (XSP2) HepG2 Assay for frog Androgen Receptor (AR) (AID 2283824);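 note: reporter mRNA from GAL4-UAS units driven by Xenopus AR-Gal4 chimera; actives raise reporter signal above DMSO so AC50 reflects agonist-like induction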
How it was run: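 Reporter transcript induction, read by RT-PCR with fluorescent capillary electrophoresis, in human liver HepG2 cells carrying an exogenous Xenopus AR-Gal4 fusion and GAL4-driven reporters; chemical exposure 24 hours, activity scored upward against DMSO controls.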

Measured: AC50

CO/C=C(/C(=O)OC)c1ccccc1Oc1cc(Oc2ccccc2C#N)ncn1
inactive: [1] | [2] | [3] | [5] | [6] | [7] | [8] | [9]
active: [4] 0.545 µM

C#CCOS(=O)OC1CCCCC1Oc1ccc(C(C)(C)C)cc1 (stereo not drawn)
inactive: [10] | [11] | [12] | [15] | [6] | [8] | [9]
active: [13] 16.1 µM | [14] 4.55 µM | [1] 100 µM | [16] 12.1 µM | [3] 27.6 µM | [17] 38 µM | [4] 7.18 µM | [5] 163 µM

CCCCNC(=O)OCC#CI
inactive: [11] | [18] | [15] | [4] | [5] | [6] | [8]
active: [1] 26.2 µM | [3] 10.6 µM | [17] 25.6 µM | [7] 25.5 µM

CCCCOC(=O)c1ccccc1C(=O)OCCCC
active: [12] 23 µM | [18] 29 µM | [1] 79.3 µM | [16] 30.2 µM | [3] 100 µM | [17] 100 µM | [4] 14.4 µM
not listed: [2] | [5] | [8] | [10] | [20]
inactive: all other assays above

COP(=S)(OC)Oc1nc(Cl)c(Cl)cc1Cl
inactive: [13] | [4] | [5] | [7] | [8] | [9]
active: [10] 17.5 µM | [12] 35.3 µM | [14] 22.9 µM | [18] 43 µM | [1] 87.2 µM | [20] 29.7 µM | [16] 31.8 µM | [3] 4.74 µM | [17] 6.11 µM

CCCC1COC(Cn2cncn2)(c2ccc(Cl)cc2Cl)O1 (stereo not drawn)
inactive: [11] | [15] | [6] | [7] | [8]
active: [12] 3.88 µM | [18] 167 µM | [1] 39.5 µM | [3] 67.2 µM | [17] 100 µM | [4] 3.79 µM

OC(c1ccc(Cl)cc1)(c1cncnc1)c1ccccc1Cl (stereo not drawn)
active: [11] 25.9 µM | [12] 1.8 µM | [13] 26.5 µM | [1] 7.41 µM | [16] 0.941 µM | [3] 100 µM | [17] 100 µM | [4] 4.78 µM | [6] 45.8 µM
inactive: [18] | [15] | [5] | [7] | [8] | [9]

CON(C)C(=O)Nc1ccc(Cl)c(Cl)c1
active: [3] 161 µM | [4] 5.69 µM
inactive: [11] | [12] | [13] | [18] | [19] | [1] | [16] | [17] | [6] | [7]
